Drawing on PubChem BioAssay, this text covers composite z-score and z-score for 18 compounds.

Experiment [1] has as its system XIP peptide (Xip251-270) binding. Description: small-molecule binders of XIP peptide, primary screen, biochemical, small-molecule microarray, fluorescence 635/667 nm, 0.1 µg/mL protein (AID 1182). As to conditions: fluorescent protein binding, 635 nm, higher = more signal, called active from +8 up or from −8 down.
The test system of a further experiment is XIP peptide (Xip251-270). As to the kind of experiment: small-molecule binders of XIP peptide, primary screen, biochemical, small-molecule microarray, fluorescence 635/667 nm, 0.5 µg/mL protein (AID 1183). Conditions: small-molecule microarray binding, fluorescence 635 nm; higher = more signal.
Experiment [2] can be described thus: Plasmodium falciparum growth inhibition, primary screen, strain 3D7, DAPI fluorescence, 100 nL (AID 1184).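 Note: parasites grown inside human red blood cells in medium with human serum.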 Conditions: P. falciparum 3D7 growth, 3 d, higher = more signal.
For experiment [3], the target named is Homeobox protein Hox-A13 (Mus musculus) (UniProt Q62424). Description: inhibitors of HoxA13-DNA binding, primary screen, biochemical, fluorescence polarization, labeled oligonucleotide (AID 1185). Conditions: 15 min, higher = more signal, called active from +8 up or from −8 down. On the technique in general: Fluorescence polarisation rises when a labelled molecule tumbles more slowly, as on binding a larger partner.
Chain of Homeobox protein Hox-A13 (Mus musculus) (Q62424 whole entry, looked up): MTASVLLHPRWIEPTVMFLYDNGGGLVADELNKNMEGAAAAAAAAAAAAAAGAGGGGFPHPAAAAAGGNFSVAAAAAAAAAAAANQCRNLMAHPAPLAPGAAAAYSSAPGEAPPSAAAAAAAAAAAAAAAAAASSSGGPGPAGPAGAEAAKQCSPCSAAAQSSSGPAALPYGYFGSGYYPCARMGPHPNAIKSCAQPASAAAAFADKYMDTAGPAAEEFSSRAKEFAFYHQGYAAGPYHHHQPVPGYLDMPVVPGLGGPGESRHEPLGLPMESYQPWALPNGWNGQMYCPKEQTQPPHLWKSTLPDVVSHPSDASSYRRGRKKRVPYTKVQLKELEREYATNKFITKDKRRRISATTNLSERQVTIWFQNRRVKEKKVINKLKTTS

Experiment [4] can be described thus: inhibitors of hydroxyurea-induced Chk1 phosphorylation, primary screen, imaging, HeLa, phospho-Chk1 antibody, percent positive cells (AID 1186). Conditions: hydroxyurea-induced phospho-Chk1 immunofluorescence imaging, higher = more signal.
Experiment [5] in a line: inhibitors of hydroxyurea-induced Chk1 phosphorylation, primary screen, imaging, HeLa, phospho-Chk1 nuclear intensity (AID 1187). As to conditions: hydroxyurea-induced phospho-Chk1 immunofluorescence imaging, higher = more signal.

Calls of active or inactive are those of the source. Unless noted, the rule behind the calls is not given here.

`[N-]=[N+]=Nc1ccccc1[C@H]1OC(c2ccc(OCCCO)cc2)=N[C@@]1(CCS(=O)(=O)c1ccccc1)C(=O)NCc1ccccc1`: the composite z-score in experiment [1] was 0.273 (inactive); in the experiment with XIP peptide (Xip251-270), 0.774. In addition, the z-score in experiment [2] was -2.48; in experiment [3] it was -1.99 (inactive); in experiment [4], 0.517 (inactive); in experiment [5], 0.227 (inactive).
`COC(=O)[C@@]1(Cc2ccc(OC)cc2)[C@H]2c3cc(C(=O)N4CCCC4)n(CCSCCO)c3C[C@H]2CN1C(=O)c1ccccc1`: the composite z-score is 0.0308 (inactive) in experiment [1] and 0.826 in the experiment with XIP peptide (Xip251-270). Besides, the z-score in experiment [2] was -1.44; in experiment [3], -5.24 (inactive); in experiment [4], 1.35 (inactive); in experiment [5], 1.04 (inactive).
For `CN(C)CCCCCCNC(=O)[C@@H]1C[C@@H]2C(=O)N[C@@H](CCCC[N+](C)(C)C)C(=O)N2[C@@H]1c1ccc(O)cc1`, the composite z-score in experiment [1] is 0.759 (inactive); in the experiment with XIP peptide (Xip251-270), 0.146. Further, the z-score is 1.99 in experiment [2], -1.64 (inactive) in experiment [3], 0.702 (inactive) in experiment [4] and 0.0464 (inactive) in experiment [5].
`CCOC(=O)C[C@H]1[C@H](OC(=O)c2ccc(C(=O)c3ccccc3)cc2)[C@@H](NC(=O)c2ccccc2)c2cc(OCCCO)ccc2N1C(=O)c1ccccc1`: the results for the composite z-score (in experiment [1]; in the experiment on XIP peptide (Xip251-270)) were -0.492 (inactive) and 0.59, respectively. The z-score in experiment [2] is -0.263; in experiment [3] it was -1.19 (inactive); in experiment [4], 0.743 (inactive); in experiment [5] it was 0.943 (inactive).
Regarding `C=CC[C@]12N=C(c3ccc(OCCCO)cc3)O[C@H]1c1ccccc1N(CCS(=O)(=O)c1ccccc1)C2=O`, the composite z-score in experiment [1] is 3.59 (inactive); in the experiment with XIP peptide (Xip251-270), 0.708. The z-score in experiment [2] was -1.57; in experiment [3], -2.59 (inactive); in experiment [4], -0.382 (inactive); in experiment [5] it was -0.315 (inactive).
`OCC1C=C(/C=C/c2ccccc2)CN1Cc1ccccc1Br` (stereo not drawn): the composite z-score in experiment [1] was 1.74 (inactive); with XIP peptide (Xip251-270) it was 0.698. Also, the z-score in experiment [2] was -0.982; in experiment [3], -2.19 (inactive); in experiment [4], -0.449 (inactive); in experiment [5] it was -0.283 (inactive).
As for `OCCCC1=CC(C2CC2)N(Cc2cccc(OC(F)(F)F)c2)CC1` (stereo not drawn), the values for the composite z-score (in experiment [1]; in the experiment on XIP peptide (Xip251-270)) were 0.0736 (inactive) and 0.492, respectively. Further, the z-score in experiment [2] was -1.76; in experiment [3], -4.21 (inactive); in experiment [4] it was -0.245 (inactive); in experiment [5] it was 0.143 (inactive).
With `CCOC(=O)C[C@H]1[C@H](OC(=O)c2ccc(-c3ccccc3)cc2)[C@@H](NC(=O)c2ccccc2)c2cc(OCCCO)ccc2N1C(=O)Cc1ccc(OC)cc1`, the values for the composite z-score (in experiment [1]; in the experiment on XIP peptide (Xip251-270)) were -0.11 (inactive) and -0.664, respectively. For the same compound, the z-score in experiment [2] is -1.09; in experiment [3], -1.36 (inactive); in experiment [4], -0.0036 (inactive); in experiment [5] it was 0.16 (inactive).
Consider `CC(C)OC(=O)C=C1C[C@@H](c2cccc(Cl)c2)O[C@@H](c2cccc(Cl)c2)O1`, for which the composite z-score in experiment [1] is 0.262 (inactive); in the experiment on XIP peptide (Xip251-270), -0.226. In addition, the z-score in experiment [2] is -0.642; in experiment [3] it was -2.09 (inactive); in experiment [4], 0.193 (inactive); in experiment [5], -0.0046 (inactive).
For the compound `COC(=O)[C@H](Cc1ccccc1)N[C@H](/C=C/C1CC1)[C@@H](O)Cc1ccccc1`, the values for the composite z-score (in experiment [1]; with XIP peptide (Xip251-270)) were -0.126 (inactive) and 0.34, respectively. The z-score in experiment [2] is -0.873; in experiment [3], -5.24 (inactive); in experiment [4], -0.748 (inactive); in experiment [5], -0.39 (inactive).
Regarding `CCCC(=O)N(CCc1c[nH]c2ccccc12)[C@@H]1CC(C(=O)NCCO)=C[C@H](Oc2c(I)cc(CO)cc2OC)[C@H]1O`, the composite z-score in experiment [1] was -0.131 (inactive); in the experiment with XIP peptide (Xip251-270) it was 0.289. Besides, the z-score is -0.373 in experiment [2], -7.89 (inactive) in experiment [3], -1.51 (inactive) in experiment [4] and -2.68 (inactive) in experiment [5].
In the case of `NC(=O)[C@@]1(Cc2ccccc2)N=C(c2ccc(OCCCO)cc2)O[C@H]1c1ccccc1`, the composite z-score in experiment [1] is 1.08 (inactive); in the experiment on XIP peptide (Xip251-270) it was -0.41. Further, the z-score in experiment [2] is -0.689; in experiment [3], -5.07 (inactive); in experiment [4], -0.18 (inactive); in experiment [5], 0.135 (inactive).
As for `CS(=O)(=O)CCOC(=O)C1=CC(CCCO)=CC(C2CC2)N(Cc2cc3c(cc2Br)OCO3)C=C1C(=O)OCCS(C)(=O)=O` (stereo not drawn), the composite z-score is 0.389 (inactive) in experiment [1] and -0.111 in the experiment with XIP peptide (Xip251-270). Moreover, the z-score in experiment [2] was -2.58; in experiment [3], -5.51 (inactive); in experiment [4] it was -1.19 (inactive); in experiment [5] it was -0.295 (inactive).
Consider `CCC(CC)C(O)C1C=CC2C(=O)N(c3ccccc3)C(=O)C2N1Nc1ccccc1` (stereo not drawn), for which the composite z-score in experiment [1] was 0.285 (inactive); in the experiment on XIP peptide (Xip251-270), 0.816. The z-score in experiment [2] is 0.0789; in experiment [3], -3.76 (inactive); in experiment [4], 0.263 (inactive); in experiment [5], 0.0193 (inactive).
With `COCC(=C=CC[C@H](O)c1cccc(OCCO)c1)C[C@H](O)c1cc(Cl)cc(Cl)c1O`, the composite z-score was 0.378 (inactive) in experiment [1] and 0.825 in the experiment on XIP peptide (Xip251-270). Besides, the z-score in experiment [2] was -0.366; in experiment [3], -4.71 (inactive); in experiment [4], 0.144 (inactive); in experiment [5] it was 0.532 (inactive).
As for `O=C1O[C@H](c2ccccc2)[C@H](c2ccccc2)N2[C@H]1[C@@H](C(=O)NC[C@H](O)c1ccccc1)[C@]1(C(=O)Nc3ccc(C#CC4=CCCCC4)cc31)[C@H]2c1ccccc1OCCO`, the values for the composite z-score (in experiment [1]; with XIP peptide (Xip251-270)) were -0.0939 (inactive) and 0.203, respectively. In addition, the z-score in experiment [2] is -0.285; in experiment [3], 1.5 (inactive); in experiment [4] it was 0.0263 (inactive); in experiment [5], -0.294 (inactive).
Take `CC(c1ccccc1)C(O)C1C=CC2C(=O)N(C)C(=O)C2N1NC(=O)OC(C)(C)C` (stereo not drawn): the composite z-score is 2.04 (inactive) in experiment [1] and 0.63 in the experiment with XIP peptide (Xip251-270). Also, the z-score in experiment [2] was 1.05; in experiment [3], -2.6 (inactive); in experiment [4], -0.129 (inactive); in experiment [5] it was -0.0976 (inactive).
With `CCOC(=O)C1=CC[C@@H](c2ccc(C(F)(F)F)cc2)N(S(=O)(=O)c2ccc(C)cc2)[C@H]1c1ccccc1`, the composite z-score in experiment [1] was 0.544 (inactive); in the experiment with XIP peptide (Xip251-270), 0.762. Moreover, the z-score in experiment [2] was -2.02; in experiment [3], 0.759 (inactive); in experiment [4], 0.0487 (inactive); in experiment [5], -0.516 (inactive).
